Data on ten compounds can be found in PubChem BioAssay (NCATS).

Several values for one entry are separate records, joined by “and”; a condition that tells them apart may be missing. Identical values can stand only once. Values without a mark were called inactive. Results filed as inconclusive are left out. Activity calls are given as the source filed them. Unless noted, calls come from the whole dose curve; as a rule, active = well fitted curve in either direction with a large enough effect (not every such curve was filed as active); inconclusive = small, poorly fitted or top-dose-only effect, or another doubt; inactive = flat fitted curve, though single readings scatter.

Test [1] in a line: AP1 Signaling Pathway (AID 357). Note: % is set by controls: 0 for no effect and ±100 for the full control effect. The essentials:
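AP-1-bla ME-180 cells with beta-lactamase reporter under AP-1 response element, stimulated with EC50 EGF; compounds titrated, 5 hours at 37 degrees Celsius. CCF4 read at 460/530 nm ratio; positive and negative modulators judged by AC50.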

The nature of test [2]: NFAT Signaling Pathway (AID 444).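 Note: carbachol stimulus at about its EC50 of 1 µM final; % is set by controls: 0 for no effect and ±100 for the full control effect.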 As to conditions: Jurkat NFAT-bla M1, carbachol, beta-lactamase ratio, 5 h; at 17.2 µM (top of the series) unless noted. The essentials: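 Jurkat cells carrying an NFAT-driven β-lactamase reporter and co-transfected muscarinic M1 receptor were treated with compound plus carbachol (1 uM final, an EC50 level) for 5 h at 37 °C. CCF4 loading followed for 1 h at RT; 460/530 nm ratio gave %activity.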

Test [3] can be described thus: Stat Signaling Pathway (AID 446).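 Note: ME-180 cervical cancer cells given 40 pM IL-6 alongside compound; SIE-controlled beta-lactamase reporter measured as 460/530 nm FRET emission ratio; % is set by controls: 0 for no effect and ±100 for the full control effect.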 In short, it runs like this: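 ME-180 cells carrying a SIE-driven beta-lactamase reporter are stimulated with 40 pM IL-6 for 5 h at 37C in the presence of compound. The 460/530 nm FRET substrate ratio is read after 2.5 h at RT. Data are normalised to 300 pM IL-6 and to 125 nM JAK inhibitor controls.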
For test [4], the target named is Glucocorticoid receptor (Homo sapiens) (UniProt P04150). Put plainly: GR-GFP Redistribution (AID 450;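 active = compounds whose dose series gives a full or clear partial fitted curve of increased nuclear translocation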; note: potency is the fitted concentration of half-maximal effect). Conditions: U2OS GR-GFP nuclear translocation, laser cytometry, 2 h.
Chain of Glucocorticoid receptor (Homo sapiens) (P04150 whole entry, looked up, the tested form may be a part): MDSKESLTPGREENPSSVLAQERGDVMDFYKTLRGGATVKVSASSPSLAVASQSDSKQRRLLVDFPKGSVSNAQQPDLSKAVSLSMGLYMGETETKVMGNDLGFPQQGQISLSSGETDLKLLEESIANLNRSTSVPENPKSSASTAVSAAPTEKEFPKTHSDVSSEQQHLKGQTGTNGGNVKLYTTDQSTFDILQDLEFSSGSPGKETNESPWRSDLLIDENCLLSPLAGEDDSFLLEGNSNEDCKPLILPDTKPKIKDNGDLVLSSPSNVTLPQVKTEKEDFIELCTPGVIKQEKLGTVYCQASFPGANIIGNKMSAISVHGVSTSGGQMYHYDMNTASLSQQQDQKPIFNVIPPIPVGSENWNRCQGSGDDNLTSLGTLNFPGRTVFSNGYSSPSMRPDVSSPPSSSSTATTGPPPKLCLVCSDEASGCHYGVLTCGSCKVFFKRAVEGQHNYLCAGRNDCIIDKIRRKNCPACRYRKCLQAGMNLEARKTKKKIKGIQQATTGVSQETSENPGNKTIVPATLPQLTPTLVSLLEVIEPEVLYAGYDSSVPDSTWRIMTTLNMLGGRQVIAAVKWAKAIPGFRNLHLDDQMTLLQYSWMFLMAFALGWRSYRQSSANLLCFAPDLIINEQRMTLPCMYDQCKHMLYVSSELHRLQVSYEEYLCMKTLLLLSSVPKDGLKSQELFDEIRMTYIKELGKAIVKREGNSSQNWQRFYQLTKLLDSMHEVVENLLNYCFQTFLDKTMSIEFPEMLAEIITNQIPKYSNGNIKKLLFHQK
The nature of test [5]: Cell Viability - Hek293 (AID 427;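 active = compounds whose dose-response curve shows a full or clear partial loss of cell viability, called from curve shape rather than a numeric limit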;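 note: potency is the fitted concentration of half-maximal effect; cells exposed to compound for 40 hours at 37 °C before reading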). As to conditions: qHTS. The essentials: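 HEK293 cells in complete medium were exposed to compound for 40 hr at 37 °C, then cellular ATP was read by CellTiter-Glo luminescence. Data were normalized to DMSO (basal) and 100 uM tamoxifen (100% inhibition), and AC50 came from Hill fits.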
Background: In qHTS, concentration-response curves come from the screen itself.

Test [6] in a line: Cell Viability - HepG2 (AID 433; calls by dose curve;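 note: potency is the fitted concentration of half-maximal effect; potency for ATP loss meaning cytotoxicity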). As to conditions: qHTS. In short, it runs like this:
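ATP luminescence (CellTiter-Glo) after 40 h compound exposure, 37 °C, HepG2, 1500 cells/well, complete medium. Normalized: DMSO = basal, 100 uM tamoxifen = 100% inhibition. AC50 via standard Hill equation.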

The target in test [7] is Mitogen-activated protein kinase 10 (Mus musculus) (UniProt Q61831). In words: JNK3 AlphaScreen Assay (AID 530).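 Note: kinase came from lysate of stimulated human HepG2 cells; signal reports phosphorylation of biotinylated GST-cJun 1-79 at Ser73 with 10 µM ATP; % is set by controls: 0 for no effect and ±100 for the full control effect.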 The essentials:
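Inhibitors reduce antibody binding to phosphorylated biotin-cJun, lowering AlphaScreen luminescence. Lysates from HepG2 cells pre-activated by IL-1beta plus TNF-alpha supplied JNK3; compounds were titrated.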

Test [8] is described as follows: Cell Viability - N2a (AID 540; active = well fitted curve in the direction sought with a large enough effect; an effect the other way counts as inactive or inconclusive; note: nearly all actives have a fitted effect of over 45% in size; note: potency is the fitted concentration of half-maximal effect;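 for activity change, negative = cytotoxicity: plate controls were DMSO alone for no effect and tamoxifen control for full effect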). The essentials:
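Luminescent ATP signal (CellTiter-Glo, 20 min at room temperature) served as the viability read-out after N2a cells were treated with compounds for 40 hours at 37 °C. Concentration-response data were fitted to the Hill equation for AC50.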

Test [9] in a line: Cell Viability - NIH 3T3 (AID 541; active = well fitted curve in the direction sought with a large enough effect; an effect the other way counts as inactive or inconclusive; note: nearly all actives have a fitted effect of over 25% in size; note: potency is the fitted concentration of half-maximal effect;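 for activity change, negative = cytotoxicity: plate controls were DMSO alone for no effect and tamoxifen positive control for full effect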). As to conditions: NIH 3T3 cell viability, qHTS; activity change, negative = cytotoxicity: at 92.2 µM (top of the series). The essentials:
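Luminescent ATP signal (CellTiter-Glo) served as the viability read-out after NIH 3T3 cells were exposed to compounds over a concentration range for 40 hr at 37 °C. Hill-equation modelling of concentration-response data gave AC50.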

The nature of test [10]: Cell Viability - SH-SY5Y (AID 544; active = well fitted curve in the direction sought with a large enough effect; an effect the other way counts as inactive or inconclusive;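 note: 0% = DMSO alone and -100% = 100 µM tamoxifen; nearly all actives have a fitted effect of over 55% in size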). As to conditions: SH-SY5Y neuroblastoma cell viability; viability change, negative = cytotoxic: at 92.2 µM (top of the series). The essentials:
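Luminescent ATP read-out (CellTiter-Glo) measures loss of viable SH-SY5Y neuroblastoma cells after 40 hr compound exposure at 37 °C. AC50 values derive from standard Hill modelling of qHTS concentration-response data.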

For test [11], the target named is Cytochrome P450 1A2 (Homo sapiens) (UniProt P05177). In words: p450-cyp1a2 (AID 410; calls by dose curve; note: potency is the fitted concentration of half-maximal effect). In short, it runs like this:
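Luminescent readout of luciferin formed from Luciferin-ME by human CYP1A2; data normalized against complete inhibition by 57 uM furafylline. Enzyme 20nM, substrate 100uM at Km, 100mM KPO4 buffer, 60 min reaction at room temperature.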

Test [12] has as its target Glucocorticoid receptor (Homo sapiens) (UniProt P04150). Put plainly: GR-EFC Redistribution (AID 451; calls by dose curve; note: potency is the fitted concentration of half-maximal effect). As to conditions: CHO-K1 GR-EFC translocation, beta-gal luminescence, 2 h. In short, it runs like this: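 CHO-K1 cells stably expressing nuclear-localized β-gal enzyme acceptor and GR fused C-terminally to the enzyme donor fragment; ligand-driven nuclear translocation restores β-gal by complementation. Compounds titrated up to 46 uM final, 2 h at 37 °C; luminescence read.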

The target of test [13] is 3',5'-cyclic-AMP phosphodiesterase 4B (Homo sapiens) (UniProt Q07343). In words: qHTS Assay for Inhibitors of PDE-IV (AID 607; active = well fitted activation curve with a large enough effect in the main read-out, with a control signal flat, not every such curve was filed as active; note: % of control where 0% means no effect). The essentials: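 HEK293 ACTOne cells with CNG channel (1000/well), endogenous PDE4; membrane potential dye, compounds up to 22.9 uM final. Fluorescence Ex 535/Em 590; RO 20-1724 (100 uM final) as reference.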
Chain of 3',5'-cyclic-AMP phosphodiesterase 4B (Homo sapiens) (Q07343 whole entry, looked up): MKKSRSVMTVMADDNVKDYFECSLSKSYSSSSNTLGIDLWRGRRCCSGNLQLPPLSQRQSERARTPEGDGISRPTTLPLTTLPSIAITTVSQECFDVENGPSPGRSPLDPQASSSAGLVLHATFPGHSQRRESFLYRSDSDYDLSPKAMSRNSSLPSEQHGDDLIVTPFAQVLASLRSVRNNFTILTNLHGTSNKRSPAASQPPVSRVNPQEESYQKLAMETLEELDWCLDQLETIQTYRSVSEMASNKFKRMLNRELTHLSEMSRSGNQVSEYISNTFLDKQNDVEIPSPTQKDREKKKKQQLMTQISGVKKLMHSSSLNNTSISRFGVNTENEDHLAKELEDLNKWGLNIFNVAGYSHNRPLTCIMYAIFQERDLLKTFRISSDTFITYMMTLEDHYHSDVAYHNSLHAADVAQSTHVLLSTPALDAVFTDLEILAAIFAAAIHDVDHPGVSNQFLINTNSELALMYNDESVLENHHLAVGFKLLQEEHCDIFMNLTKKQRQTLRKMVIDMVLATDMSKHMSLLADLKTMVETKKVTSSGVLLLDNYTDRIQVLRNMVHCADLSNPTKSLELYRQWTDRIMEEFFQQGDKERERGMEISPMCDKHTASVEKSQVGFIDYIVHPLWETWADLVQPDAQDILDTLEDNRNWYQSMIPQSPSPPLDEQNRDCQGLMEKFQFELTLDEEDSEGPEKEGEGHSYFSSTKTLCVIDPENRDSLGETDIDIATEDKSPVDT
Test [14] in a line: Cell Viability - BJ (AID 421; calls by dose curve;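 note: potency is the fitted concentration of half-maximal effect; cells exposed to compound for 40 hours at 37 °C before readout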). As to conditions: BJ fibroblast viability, qHTS. The essentials: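 Normal human BJ foreskin fibroblasts, 1500/well in complete medium, treated 40 hr at 37 °C. Cellular ATP by CellTiter-Glo luminescence; normalized to DMSO and 100 uM tamoxifen, AC50 from Hill fit.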
The nature of test [15]: Cell Viability - MRC5 (AID 434; calls by dose curve;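 note: potency is the fitted concentration of half-maximal effect; potency reflects cytotoxicity seen as loss of intracellular ATP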). Conditions: MRC5 lung fibroblast viability, qHTS. In short, it runs like this:
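MRC5 normal human lung fibroblasts (1500/well) were treated with compounds for 40 hr at 37 °C in complete medium, and viable cells were measured as intracellular ATP by CellTiter-Glo luminescence. AC50 came from Hill fits, normalized to DMSO and 100 uM tamoxifen.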

Test [16] can be described thus: Cell Viability - H-4-II-E (AID 543; active = well fitted curve in the direction sought with a large enough effect; an effect the other way counts as inactive or inconclusive; note: potency is the fitted concentration of half-maximal effect; nearly all actives have a fitted effect of over 35% in size). The essentials:
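Luminescent ATP signal (CellTiter-Glo) served as the viability read-out, with cytotoxicity seen as a concentration-dependent ATP drop. Cells were treated for 40 hours in complete medium. AC50 values derive from Hill-equation modelling.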

Test [17] can be described thus: Cellular Toxicity (caspase-3) HepG2 (AID 654; active = well fitted curve in the direction sought with a large enough effect; an effect the other way counts as inactive or inconclusive;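 note: cells exposed to compound for 16 hours before reading; 0% = DMSO alone and 100% = caspase signal from 100 µM tamoxifen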). The essentials:
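Cells plated 5 hr at 37 °C, compound added, incubated 16 hr at 37 °C. Caspase-Glo 3/7 reagent followed, 20 min at room temperature, then luminescence read. Activation scored as signal increase; AC50 from Hill fit.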

Chain of Cytochrome P450 1A2 (Homo sapiens) (P05177 whole entry, looked up): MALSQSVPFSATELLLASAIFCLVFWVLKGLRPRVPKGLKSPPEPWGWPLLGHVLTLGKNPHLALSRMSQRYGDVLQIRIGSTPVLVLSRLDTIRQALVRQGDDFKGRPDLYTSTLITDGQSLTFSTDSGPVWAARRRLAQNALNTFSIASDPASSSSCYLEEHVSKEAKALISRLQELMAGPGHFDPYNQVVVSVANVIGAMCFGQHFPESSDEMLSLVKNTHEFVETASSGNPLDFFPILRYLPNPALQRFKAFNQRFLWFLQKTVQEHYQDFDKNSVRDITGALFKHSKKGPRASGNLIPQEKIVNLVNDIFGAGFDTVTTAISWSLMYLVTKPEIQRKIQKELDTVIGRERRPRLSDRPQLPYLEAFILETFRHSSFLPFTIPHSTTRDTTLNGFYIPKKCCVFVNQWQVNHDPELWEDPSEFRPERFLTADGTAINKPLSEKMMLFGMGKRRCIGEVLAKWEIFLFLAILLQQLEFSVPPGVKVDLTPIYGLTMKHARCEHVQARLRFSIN

In the case of `CC(=O)OC[C@H]1O[C@@H](n2ncc(=O)[nH]c2=O)[C@H](OC(C)=O)[C@@H]1OC(C)=O`, the result in [1] and in test [3] was inactive. Moreover, in test [2], the activity change, negative = inhibition was -22.9%. The Potency in [4] is > 20.6 µM.
With `Oc1ccc(Cl)cc1Cc1cc(Cl)ccc1O`, the Potency in test [5] was 37.4 µM (active); in [6] it was 40.6 µM (active); in test [8] it was 31.6 µM (active). Further, the Potency result in test [7] was “inactive”. Moreover, the activity change, negative = cytotoxicity in test [9] was -84.9% (active). In addition, in [10], the viability change, negative = cytotoxic was -85.8% (active).
As for `CC[C@H](c1ccc(O)cc1)[C@@H](CC)c1ccc(O)cc1`, the Potency was 12.6 µM (active) in test [11], > 20.6 µM in [4] and > 20.6 µM in test [12]. In addition, the call in test [3] and in test [13] was inactive. Further, the Potency entry in [7] is “inactive”.
Turning to `COc1cc(C)nc(-n2nc(C)cc2OC)n1`, the compound was classed as inactive in test [1], in test [3] and in [13]. Also, in test [2], the activity change, negative = inhibition is -6.98%. Besides, the Potency in [4] and in test [12] was > 20.6 µM in each case. In addition, the Potency entry in [7] is “inactive”.
Consider `Cl/C(=C\n1cncn1)c1ccc(Cl)cc1Cl`, for which the values for the Potency in test [11], in test [4] and in test [12] were 0.0631 µM (active), > 46 µM and > 46 µM, respectively. Moreover, the outcome in test [13] was inactive.
Consider `COc1cc(NS(=O)(=O)c2ccc(N)cc2)ncn1`, for which the result in [1], in [3] and in test [13] was inactive. In addition, in test [2], the activity change, negative = inhibition was -5.57% and -24.6% and -2.19%. Also, the Potency in [4] and in test [12] was > 20.6 µM throughout. In addition, in test [7], the Potency result is “inactive”.
Consider `COc1cc([C@H]2Oc3cc([C@H]4Oc5cc(O)cc(O)c5C(=O)[C@@H]4O)ccc3O[C@@H]2CO)ccc1O`, for which the Potency was > 92 µM in test [14]; > 92 µM in test [5]; > 92 µM in test [6]; > 92 µM in test [15]; 31.6 µM (active) in test [9]; 31.6 µM (active) in test [16]. In addition, in test [8], the Potency result was “inactive”. Besides, the viability change, negative = cytotoxic in test [10] was -84.4% (active). For the same compound, the result in test [17] was inactive.
In the case of `CN=C(N)NCCC[C@H](N)C(=O)O`, the call in [1] and in [13] was inactive. The activity change, negative = inhibition in test [2] is -7.03% [at 38 µM]. Moreover, the Potency result in [7] was “inactive”.
As for `CCN(CC)CCNC(=O)COc1ccc(OC)cc1`, the outcome in test [1], in test [3] and in [13] was inactive. Moreover, the activity change, negative = inhibition in test [2] was -21.8%. The Potency in test [4] and in [12] was > 20.6 µM in each case. In addition, the Potency entry in [7] is “inactive”.
`CN1CCC(OC(c2ccccc2)c2ccccc2)CC1`: the compound was classed as inactive in test [1], in test [3] and in test [13]. For the same compound, in test [12], the Potency is > 20.6 µM. The Potency result in test [7] was “inactive”.
